# What was measured:
# Test in all cases: PBM binding z-score (relative to random genomic background probes); higher = stronger binding; sequences stand for … in GC…GCGATTGACAGCGTAGAATGAAGG
# [1] = system: FXR:RXRa (NR concentration 270 nM, RXRa partner concentration 90 nM)
# Outline: (§1)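 Random background probes are the reference for binding z-scores. These scores derive from regression-normalized fluorescence on custom Agilent 4×180K protein-binding microarrays incubated 1 h with ligand-free nuclear receptor dimers. Binding was detected with antibodies against each partner (one per run).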
# [2] = system: LXRa:RXRa (NR concentration 270 nM, RXRa partner concentration 90 nM)
# Outline: as §1
# [3] = system: LXRa homodimer (NR concentration 270 nM)
# Outline: as §1
# [4] = system: LXRb:RXRa (NR concentration 270 nM, RXRa partner concentration 90 nM)
# Outline: as §1
# [5] = system: LXRb homodimer (NR concentration 270 nM)
# Outline: as §1
# [6] = system: PPARa:RXRa (NR concentration 270 nM, RXRa partner concentration 90 nM)
# Outline: as §1
# [7] = system: PPARg:RXRa (NR concentration 180 nM, RXRa partner concentration 90 nM)
# Outline: as §1
# [8] = system: PPARg:RXRa 270nM:90nM, anti-RXR (NR concentration 270 nM, RXRa partner concentration 90 nM)
# Outline: as §1
# [9] = system: PPARg:RXRa 30nM:10nM, anti-RXR (NR concentration 30 nM, RXRa partner concentration 10 nM)
# Outline: as §1
# [10] = system: PPARg:RXRa 90nM:30nM, anti-RXR (NR concentration 90 nM, RXRa partner concentration 30 nM)
# Outline: as §1
Sequence,PBM binding z-score [1],PBM binding z-score [2],PBM binding z-score [3],PBM binding z-score [4],PBM binding z-score [5],PBM binding z-score [6],PBM binding z-score [7],PBM binding z-score [8],PBM binding z-score [9],PBM binding z-score [10]
GTACCAAGGTGAATAGGTCGTAGATGAGTAGGCG,0.946,0.897,-0.305,0.416,-0.297,2.39,1.82,2.02,0.602,1.25
CCTAACGGGTCACTGACAGGTTATAGCATTTGGA,4.16,3.46,0.268,2.65,-0.0444,4.42,3.07,3.01,0.84,1.88
GGAACGCGGGCAAGTTGATAGCAGAGTTTGATGG,-0.639,-0.548,-0.597,-1.24,-0.732,-0.903,0.256,-0.889,-0.573,-0.957
TCTAGCAGGCCAGAGGGTCACGCAAGAGGTACGG,1.68,1.54,-0.618,1.93,-1.47,3.24,2.4,2.99,1.96,2.57
ATCGAAAGGTCGAGGTGAGTATTGAGAAAGGGAA,4.14,3.39,-0.0656,2.81,0.293,4.74,3.29,3.53,1.37,2.19
AGAATGAGGTTATACGTAGATCAGGGAGGAAAGT,2.22,1.64,0.0751,1.53,0.198,3.09,1.85,2.09,0.848,1.57
CGTCCAAGGTCAATGCTAGGTCAGCGAAAGCATT,6.63,5.79,2.77,4.08,1.43,5.16,4.44,4.73,1.24,3.25
TATCGGAGGACACGAAAGGTCAGAGCTCGACATC,3.35,4.54,4.27,3.43,0.855,3.93,2.18,2.81,1.03,2.13
GTACCAAGGTGAATAGCTCGTTGATGAGTAGGCG,-0.0145,0.0679,-0.285,-0.246,-0.451,0.416,0.554,0.238,-0.33,-0.123
GTTATTAGTTGAAAGGGCAACCGAATGATTCTCG,1.4,1.73,1.19,1.56,1.28,3.14,3.9,5.52,3.84,5.47
TCGAGTAGGTTACCAATGGGGCATACAGCTTTCT,0.164,1.55,-0.441,1.04,-0.663,1.18,0.984,1.68,1.27,1.28
CAAACTACGTCAAGAGGTCAAAGTCCGCTTCCCG,5.07,5.77,5.87,4.77,2.06,5.09,3.07,4.83,2.39,4.26

# From the supplement of paper PMC6555819
